Measurements published in PubChem BioAssay.
The source made the active and inactive calls. Unless noted, the rule behind the calls is not given here.

What was measured:
[1] = resazurin metabolic signal in HepG2 cells – cell-based, resazurin fluorescence, 24 h, PK04 Diversity Set, profiling panel (AID 1172); details: HepG2 viability, higher = more signal
[2] = budding yeast growth changes without added modifier – OD600, strain BY4716, 24 h, basal condition, primary screen (AID 1173); details: S. cerevisiae BY4716 growth, OD600, 24 h; higher = more signal, called active from +8 up or from −8 down
[3] = viability profiling in MM1S myeloma cells – cell-based, resazurin fluorescence, basal, 24 h, PK04 Diversity Set, profiling panel (AID 1174); details: higher = more signal, called active from +8 up or from −8 down;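 note: MM1S multiple myeloma cell line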
[4] = target: Dihydroorotate dehydrogenase (quinone), mitochondrial (Plasmodium falciparum (isolate 3D7)) (UniProt Q08210); experiment: inhibition of P. falciparum DHODH – biochemical, C-terminal His tag, absorbance 600 nm, primary screen (AID 1175); details: PfDHODH enzyme, DCIP absorbance 600 nm; higher = more signal, called active from +8 up or from −8 down;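 note: recombinant parasite enzyme with a five histidine tag at its C terminus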
Chain of Dihydroorotate dehydrogenase (quinone), mitochondrial (Plasmodium falciparum (isolate 3D7)) (Q08210 whole entry, looked up): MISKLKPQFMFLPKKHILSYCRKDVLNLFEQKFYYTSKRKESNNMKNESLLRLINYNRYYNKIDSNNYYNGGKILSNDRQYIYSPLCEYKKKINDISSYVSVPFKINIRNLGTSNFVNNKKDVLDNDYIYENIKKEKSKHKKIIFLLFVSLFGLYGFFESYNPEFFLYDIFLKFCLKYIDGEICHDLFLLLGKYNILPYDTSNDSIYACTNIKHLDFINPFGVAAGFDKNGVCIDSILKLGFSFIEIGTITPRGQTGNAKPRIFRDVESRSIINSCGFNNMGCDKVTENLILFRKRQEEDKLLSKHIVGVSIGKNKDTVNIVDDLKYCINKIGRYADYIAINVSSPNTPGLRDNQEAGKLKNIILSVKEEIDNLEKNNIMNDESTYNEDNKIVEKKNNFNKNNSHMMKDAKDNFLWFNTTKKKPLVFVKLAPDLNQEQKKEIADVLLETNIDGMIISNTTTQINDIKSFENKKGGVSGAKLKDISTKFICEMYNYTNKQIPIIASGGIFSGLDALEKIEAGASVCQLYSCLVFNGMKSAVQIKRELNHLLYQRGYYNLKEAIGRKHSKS

[5] = inhibition of PAO1 biofilm formation – strain PAO1, LB-PBS medium, absorbance 600 nm, primary screen (AID 1176); details: P. aeruginosa PAO1 growth/biofilm, A600, 12 h; higher = more signal
[6] = growth modulation of vineyard yeast isolate – strain RM11-1a, OD600, basal, 24 h, primary screen (AID 1177);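 note: cultures grown under basal conditions with no added stressor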; details: S. cerevisiae RM11-1a growth, OD600, 24 h; higher = more signal, called active from +8 up or from −8 down
[7] = growth of efflux-deficient E. coli DRC39 – strain DRC39, OD650, 24 h, E. coli filamentation inducers, primary screen (AID 1178);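 note: growth measured as culture turbidity by optical density at 650 nm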; details: E. coli DRC39 acrAB, higher = more signal, called active from +8 up or from −8 down
[8] = growth of efflux-deficient E. coli DRC39 – strain DRC39, OD650, 48 h, E. coli filamentation inducers, primary screen (AID 1179);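 note: screen aims at cell division blockers that make cells filament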; details: E. coli DRC39 delta-acrAB growth, higher = more signal, called active from +8 up or from −8 down
[9] = viability profiling in RPMI8226 myeloma cells – cell-based, resazurin fluorescence, basal, 24 h, PK04 Diversity Set, profiling panel (AID 1180); details: higher = more signal;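 note: RPMI8826 multiple myeloma cell line at 5000 cells per well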
[10] = target: E3 ubiquitin-protein ligase XIAP (Homo sapiens) (UniProt P98170); experiment: small molecules binding XIAP protein – biophysical, small-molecule microarray, fluorescence 635 nm, primary screen (AID 1181); details: higher = more signal;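 note: score merges 667 nm emission and signal to noise over triplicate slides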
Chain of E3 ubiquitin-protein ligase XIAP (Homo sapiens) (P98170 whole entry, looked up, the tested form may be a part): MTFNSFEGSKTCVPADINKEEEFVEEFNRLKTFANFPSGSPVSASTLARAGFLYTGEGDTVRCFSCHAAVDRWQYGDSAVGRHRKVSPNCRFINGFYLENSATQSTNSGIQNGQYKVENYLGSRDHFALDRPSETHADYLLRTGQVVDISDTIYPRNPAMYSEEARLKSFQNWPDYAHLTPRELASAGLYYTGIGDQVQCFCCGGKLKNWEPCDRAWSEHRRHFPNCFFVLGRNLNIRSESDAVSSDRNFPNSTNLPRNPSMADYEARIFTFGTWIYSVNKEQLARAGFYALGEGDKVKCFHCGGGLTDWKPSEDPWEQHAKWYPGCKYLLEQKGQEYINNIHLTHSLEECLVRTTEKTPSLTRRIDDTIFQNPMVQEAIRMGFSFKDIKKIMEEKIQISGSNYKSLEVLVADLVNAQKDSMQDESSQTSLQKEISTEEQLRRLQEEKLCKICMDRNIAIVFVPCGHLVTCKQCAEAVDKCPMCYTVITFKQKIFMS

[11] = tested on: XIP peptide (Xip251-270) binding; experiment: XIP fragment 251-270 binding compounds – biochemical, small-molecule microarray, fluorescence 635/667 nm, 0.1 µg/mL protein, primary screen (AID 1182); details: fluorescent protein binding, 635 nm, higher = more signal, called active from +8 up or from −8 down
[12] = tested on: XIP peptide (Xip251-270); experiment: compounds binding XIP fragment 251-270 – biochemical, small-molecule microarray, fluorescence 635/667 nm, 0.5 µg/mL protein, primary screen (AID 1183); details: fluorescence 635 nm, higher = more signal
[13] = blood-stage malaria parasite viability loss – strain 3D7, DAPI fluorescence, 100 nL, primary screen (AID 1184);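 note: parasites grown inside human red blood cells in medium with human serum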; details: P. falciparum 3D7 growth, 3 d, higher = more signal
[14] = target: Homeobox protein Hox-A13 (Mus musculus) (UniProt Q62424); experiment: disruptors of Hoxa13 oligonucleotide interaction – biochemical, fluorescence polarization, labeled oligonucleotide, primary screen (AID 1185); details: Hoxa13:DNA binding, 15 min, higher = more signal, called active from +8 up or from −8 down
Chain of Homeobox protein Hox-A13 (Mus musculus) (Q62424 whole entry, looked up): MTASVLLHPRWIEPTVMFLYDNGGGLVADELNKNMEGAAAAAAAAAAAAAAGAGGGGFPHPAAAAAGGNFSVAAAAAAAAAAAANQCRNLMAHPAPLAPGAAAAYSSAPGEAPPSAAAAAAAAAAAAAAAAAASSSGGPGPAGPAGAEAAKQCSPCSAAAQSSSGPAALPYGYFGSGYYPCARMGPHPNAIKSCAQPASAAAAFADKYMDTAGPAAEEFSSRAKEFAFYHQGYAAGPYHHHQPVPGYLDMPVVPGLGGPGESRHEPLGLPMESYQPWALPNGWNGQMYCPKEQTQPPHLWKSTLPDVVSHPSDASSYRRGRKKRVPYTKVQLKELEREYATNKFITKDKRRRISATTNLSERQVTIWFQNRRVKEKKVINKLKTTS

[15] = blockers of DNA damage checkpoint Chk1 activation – imaging, HeLa, hydroxyurea, phospho-Chk1 antibody, percent positive cells, primary screen (AID 1186); details: hydroxyurea-induced phospho-Chk1 immunofluorescence imaging, higher = more signal
[16] = blockers of DNA damage checkpoint Chk1 activation – imaging, HeLa, hydroxyurea, phospho-Chk1 nuclear intensity, primary screen (AID 1187); details: hydroxyurea-induced phospho-Chk1 immunofluorescence imaging, higher = more signal

Row | Structure (SMILES) | z-score [1] | z-score [2] | z-score [3] | composite z-score [4] | z-score [5] | z-score [6] | z-score [7] | z-score [8] | z-score [9] | composite z-score [10] | composite z-score [11] | composite z-score [12] | z-score [13] | z-score [14] | z-score [15] | z-score [16]
1 | COc1ccc([Si](C)(C)[C@H]2[C@H](CCO)O[C@@]3(C(=O)N(Cc4cccc(N5C(=O)c6cccc7cccc5c67)c4)c4ccccc43)[C@@H]2C)cc1 | -2.42 | 1.18 (inactive) | -4.22 (inactive) | 0.763 (inactive) | 1.51 (inactive) | 4.72 (inactive) | 0.0827 (inactive) | -0.511 (inactive) | -4.88 | 0.224 | 0.834 (inactive) | 0.512 | -2.82 | -1.61 (inactive) | -0.283 (inactive) | -0.304 (inactive)
2 | CN1C(=O)C2C(C1=O)C1C=C(c3ccc(CO)cc3)C2C(C2CC2)N1Cc1cc2c(cc1Br)OCO2 (centres undefined) | -0.698 | -2.01 (inactive) | -1.31 (inactive) | -2.33 (inactive) | 0.0061 (inactive) | -0.889 (inactive) | 0.101 (inactive) | -0.0102 (inactive) | -1.47 | 0.111 | 2.71 (inactive) | 0.832 | -2.16 | -4.5 (inactive) | -0.369 (inactive) | -0.327 (inactive)
3 | COc1ccc(C#Cc2ccc3c(c2)[C@]2(C(=O)N3)[C@H](C(=O)N3CCN(c4ncccn4)CC3)[C@H]3C(=O)O[C@H](c4ccccc4)[C@H](c4ccccc4)N3[C@@H]2c2ccc(O)cc2)cc1 | -0.795 | 0.21 (inactive) | 0.0492 (inactive) | -3.34 (inactive) | 0.999 (inactive) | 0.881 (inactive) | -0.423 (inactive) | 0.182 (inactive) | 0.225 | -0.0149 | -0.219 (inactive) | 0.734 | -1.08 | -0.983 (inactive) | -0.247 (inactive) | -0.298 (inactive)
4 | CC(=O)NCCCC[C@@H]1NC(=O)[C@@H]2C[C@H](C(=O)NCCCCCC[N+](C)(C)C)[C@H](c3cccc(OCCO)c3)N2C1=O | -0.29 | 1.05 (inactive) | -0.147 (inactive) | -0.908 (inactive) | 0.118 (inactive) | 1.44 (inactive) | -0.119 (inactive) | -0.42 (inactive) | -0.536 | -0.36 | 1.52 (inactive) | 0.345 | 0.129 | -4.94 (inactive) | -0.502 (inactive) | -0.0493 (inactive)
5 | C=CC[C@@]1(C(=O)NCc2ccccc2)N=C(c2ccc(OCCCO)cc2)O[C@@H]1c1ccccc1CN=[N+]=[N-] | -0.46 | 1.36 (inactive) | -1.89 (inactive) | 1.63 (inactive) | 1.1 (inactive) | 2.33 (inactive) | 0.537 (inactive) | -0.793 (inactive) | -1.45 | 0.404 | -0.0368 (inactive) | 0.496 | -2.28 | -10.5 (active) | 0.168 (inactive) | 0.43 (inactive)
6 | CN(C)CCCCCCNC(=O)[C@@H]1C[C@@H]2C(=O)N[C@@H](Cc3ccccc3)C(=O)N2[C@@H]1c1cccc(OCCO)c1 | -0.272 | -0.117 (inactive) | -0.826 (inactive) | -0.562 (inactive) | -0.695 (inactive) | -0.704 (inactive) | 0.25 (inactive) | 0.0332 (inactive) | -0.592 | 0.564 | 2.15 (inactive) | 0.809 | 0.526 | -4.13 (inactive) | 0.0258 (inactive) | -0.024 (inactive)
7 | C[n+]1ccc2ccc(O)cc2c1 | 0.0027 | -1.06 (inactive) | 0.242 (inactive) | -0.843 (inactive) | -0.131 (inactive) | 0.582 (inactive) | 0.0452 (inactive) | -0.0896 (inactive) | -0.654 | 0.473 | 1.35 (inactive) | 0.612 | -0.901 | -8.11 (active) | 0.124 (inactive) | 0.282 (inactive)
8 | COCCn1c(C(=O)N2CCCC2)cc2c1C[C@H]1CN(C(=O)c3ccccc3)[C@@](Cc3ccc(OC)cc3)(C(=O)OC)[C@@H]21 | -0.818 | -0.35 (inactive) | -0.716 (inactive) | -1.79 (inactive) | 0.576 (inactive) | -0.944 (inactive) | -0.0628 (inactive) | 0.763 (inactive) | -0.939 | 0.232 | 0.541 (inactive) | 0.603 | -1.55 | -4.97 (inactive) | -0.598 (inactive) | -0.634 (inactive)
9 | O=C1O[C@@H](c2ccccc2)[C@@H](c2ccccc2)N2[C@@H](c3ccc(O)cc3)[C@]3(C(=O)Nc4ccccc43)[C@@H](C(=O)N3CCCCCCC3)[C@H]12 | 0.305 | 0.189 (inactive) | -1.05 (inactive) | 0.0791 (inactive) | 1.34 (inactive) | 1.19 (inactive) | 0.36 (inactive) | -1.16 (inactive) | -1.01 | 0.613 | 3.19 (inactive) | 0.862 | -1.54 | 3.1 (inactive) | 0.242 (inactive) | 0.883 (inactive)
